# Shown are actives, neighbours in structure and some others; about 4.1% of the full set was active somewhere.
# TIM10 inh = growth inhibitors of TIM10 yeast strain. S. cerevisiae TIM10 strain growth, BacTiter-Glo luminescence, 24 h. inhibition, % at 10 µM. actives 1.4% (n = 330,000). AID 463195;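 active = inhibition of 40% or more at the single tested concentration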;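 note: wild-type TIM10 isogenic control strain grown at permissive 25 °C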
# tim23-1 inh = inhibits growth of tim23-1 mutant yeast. actives 1.3% (n = 330,000). inhibition, % at 20 µM. S. cerevisiae tim23-1 growth, BacTiter-Glo luminescence, 24 h;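 active = growth inhibition of the mutant yeast at or above 50%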;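 note: temperature-sensitive mutant grown at 25 °C; plate controls were DMSO-treated mutant yeast for no effect and medium wells lacking yeast for full effect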
# tim10-1 inh = inhibits growth of tim10-1 mutant yeast; actives 2.2% (n = 330,000); S. cerevisiae tim10-1 ts strain growth, BacTiter-Glo, 24 h; inhibition, % at 20 µM; AID 463190;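 active = inhibition of at least 40%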;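 note: mutant grown at 25 °C; 0% = DMSO wells with yeast and 100% = wells holding no yeast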
# NALP3 yeast inh = inhibitors of NALP3 inflammasome in yeast; Yeast reconstituted NLRP3/ASC/caspase-1, beta-gal luminescence, 24 h; inhibition, % at 10 µM; actives 0.39% (n = 330,000);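 active = inhibition of 50% or more; inactive = inhibition below 50%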;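 note: plate controls were induced DMSO wells for no effect and uninduced yeast grown without galactose for full effect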
# NALP1 inh = NALP1 inhibition; S. cerevisiae NALP1/ASC/caspase-1 growth, X-gal OD620, 72 h; inhibition, % at 10 µM; actives 0.61% (n = 280,000); AID 2071; in the data active = inhibition mostly above about 24%, no sharp cut-off; inactive = mostly below about 32%
# tim10-1 confirm = confirmation of tim10-1 mutant yeast growth inhibitors; shares compounds with tim10-1 inh; S. cerevisiae tim10-1 ts strain growth, BacTiter-Glo, 24 h; inhibition, % at 20 µM; actives 56% (n = 7,400); AID 463213;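 active = inhibition of yeast growth at or above a set limit in either of two repeat tests at 20 µM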;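 note: tim10-1 mutant grown at permissive 25 °C to find synthetic lethal compounds; 0% = DMSO yeast wells and 100% = medium wells without yeast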
# Starred values were filed as active, the others as inactive; . = no result given.
SMILES,TIM10 inh,tim23-1 inh,tim10-1 inh,NALP3 yeast inh,NALP1 inh,tim10-1 confirm
COc1ccc(CNC(=S)N/N=C/c2ccc(O)c(OC)c2)cc1,38,31,2,-3,2,.
Cc1cnccc1CN(C)Cc1cn(C)nc1-c1ccc(Oc2ccccc2)cc1,28,36,40*,22,-4,14
CN(C)CCCN(C(=O)CCc1ccccc1)c1nc2c(F)cccc2s1,18,11,10,30,25,.
COc1cccc(C(=O)Nc2cccc3ccccc23)c1OC,-6,36,25,35,16,.
Fc1cccc(/C=N/Nc2nccnc2Cl)c1,12,18,18,23,9,.
CCc1cccc(C)c1NC(=O)C1=C(C(=O)O)CCCC1,7,12,20,-3,13,.
COc1ccc2c(c1)CC/C(=C\c1ccc(OC)c(Cn3nc(C)cc3C)c1)C2=O,14,13,40*,16,4,11
O=C(CN1CCN(S(=O)(=O)c2ccc(F)cc2)CC1)Nc1ccc(Cl)c(C(F)(F)F)c1,15,31,44*,4,-3,39*
COc1ccc2c(CC(=O)NCCN3C(=O)S/C(=C\c4cccnc4)C3=O)coc2c1,7,30,50*,6,-15,16
CCOC(=O)c1c(NC(=O)CC)sc(C(C)=O)c1C,-10,15,-8,43,1,.
COc1ccc(C(CNC(=O)c2oc3ccc(Cl)cc3c2C)N2CCCCC2)cc1 (stereo unspecified),18,25,47*,12,17,0
CCOC(=O)c1cnc2ccc(OC)cc2c1NCc1ccccc1,36,38,30,4,32,.
Cc1cc(C(=O)OCC(=O)N(C)c2ccccc2)ccc1[N+](=O)[O-],-2,16,21,-19,-4,.
Cc1ccc(NC(=O)c2c3c(nc4ccccc24)CCC3)cc1S(=O)(=O)N(C)C,4,-4,2,20,1,.
CCC(C)(C)C(=O)Nc1ncc(S(=O)(=O)c2ccc([N+](=O)[O-])cc2)s1,16,16,42*,15,8,27
CCCOc1ccc(N2C(=O)CC(N3CCC(O)(c4cccc(C(F)(F)F)c4)CC3)C2=O)cc1 (stereo unspecified),26,48,56*,12,-2,47*
Cc1ccc(-c2ccc(=O)n(CC(=O)N3CCN(c4cc(Cl)ccc4C)CC3)n2)cc1,13,37,43*,5,-13,28
Nc1ccc(C(=O)N/N=C/c2cn(Cc3ccccc3)c3ccccc23)cc1,-2,12,-2,33,4,.
CC(=O)Nc1ccc(N2S(=O)(=O)c3ccccc3S2(=O)=O)cc1,24,24,41*,10,4,17
O=C1CC(N2CCN(c3cccc(C(F)(F)F)c3)CC2)C(=O)N1c1ccccc1 (stereo unspecified),3,13,41*,-12,3,25
CCNC(=S)N/N=C(\C)c1cc2ccccc2o1,2,22,19,4,24,.
CC1CCCC(N2C(=O)NC(NC(=O)c3ccco3)(C(F)(F)F)C2=O)C1C (stereo unspecified),7,21,47*,-3,-9,26
COc1ccc(Cc2n[nH]c(=S)n2NC(=O)Nc2ccc(Cl)c(Cl)c2)cc1,31,18,43*,16,.,64*
Clc1ccccc1-c1nnc2sc(-c3ccc(Br)o3)nn12,25,37,40*,8,-2,30*
O=C(COC(=O)c1ccc([N+](=O)[O-])o1)NCc1ccc(F)cc1,-211,-47,-181,14,.,.
SMILES,TIM10 inh,tim23-1 inh,tim10-1 inh,NALP3 yeast inh,NALP1 inh,tim10-1 confirm
Cc1cc(Nc2nc(Cl)c(Cl)cc2Cl)n(-c2ccccc2)n1,29,45,45*,16,.,34*
Brc1ccc(-c2ccc(/C=N/Nc3nc(N4CCOCC4)nc(N4CCOCC4)n3)o2)cc1,7,11,3,18,-8,.
O=C1Cc2ccccc2N1c1ccccc1,6,-29,11,4,10,.
Cc1c2c(c(C)n1C)C(C(=O)NC1CCCCC1)N(Cc1ccccc1)C2=O (stereo unspecified),19,36,45*,22,21,39*
CCn1ccnc1CN1CCc2c([nH]c3ccccc23)C1C(C)(C)C (stereo unspecified),35,34,47*,3,3,29
OC(CNCC1CCCO1)Cn1c2ccc(Cl)cc2c2cc(Cl)ccc21 (stereo unspecified),-24,-32,43*,37,28*,22
Cc1c([N+](=O)[O-])c(C(=O)Sc2ccc(Br)cc2)nn1C,16,24,47*,10,5,46*
CCOc1cccc(/C=N/NC(=S)Nc2cc(S(=O)(=O)N3CCOCC3)ccc2N2CCOCC2)c1O,12,20,44*,21,24,8
COc1cccc(-c2nn3c(-c4cccc(C)c4)nnc3s2)c1,19,28,44*,-1,-1,25
COc1ccc(/C(N)=N/OC(=O)c2cccs2)cc1OC,25,23,66*,3,12,53*
C=CCN(CC=C)C(=O)CN1C(=O)NC(Cc2c[nH]c3ccccc23)C1=O (stereo unspecified),2,-1,3,12,12,.
CCOc1ccc(Br)cc1CNc1ccc2c(c1)OCCO2,10,15,10,27,10,.
Cc1ccccc1C(C(=O)NC1CCCCC1)N(C(=O)c1ccccn1)c1cccnc1 (stereo unspecified),18,10,14,-2,12,.
O=C(Nc1ccccc1N1CCN(C(=O)c2ccc(Cl)cc2)CC1)c1ccc([N+](=O)[O-])o1,11,30,44*,27,11,24
CS(=O)(=O)c1nc(-c2ccc(F)cc2)cc(C(F)(F)F)n1,.,.,.,.,25,.
S=c1[nH]nc(-c2ccco2)n1/N=C/c1ccc(Cl)cc1Cl,38,37,38,16,5,.
CCCCCCCCNC(=O)/C(C#N)=C/c1ccc(SC)cc1,29,44,50*,19,22,38*
Cc1ccc2c(c1)oc(=O)n2CC(=O)c1ccccc1,22,19,18,-1,16,.
O=C1C(Cl)=C(N2CCN(Cc3ccccc3)CC2)C(=O)N1Cc1ccccc1,28,26,44*,16,2,14
CC1CCN(CCOCCOc2ccc(Br)cc2Cl)CC1,-31,19,-48,29,41,.
CC1(C)Cc2ccccc2-c2n[nH]c(=S)n21,25,25,56*,17,-7,1
Cc1ccc(S(=O)(=O)Nc2ccc(N=Nc3ccc(O)cc3)cc2)cc1,34,38,40*,42,.,47*

# Screening results as filed in PubChem.
